Active and inactive are the calls of the source. The calls were made as follows: active = hit-call score of the fitted dose curve at least 0.9, where 1 is the maximum; inactive = score below 0.9.

Read-out in test [1]: Human Leukocyte Antigen - DR isotype (HLADR), HLA-DRA (gene 3122)
Nature of the test: BSK_3C_HLADR: BioMAP Diversity Plus: 3C Assay for Human Leukocyte Antigen - DR isotype (HLADR) Biomarker Activity (AID 2283019).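 As to outcome: ELISA of cell-surface HLA-DR on HUVEC 24 h after dosing.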 The following applies: primary human endothelial cells (HUVEC); actives raise or lower the signal. The method in brief:
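Primary human umbilical vein endothelial cells (3C system) were dosed with compound and cell-surface HLA-DR was quantified by ELISA at 24 h. Activity was fitted bidirectionally against DMSO as negative control and baseline.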

Read-out in test [2]: Interleukin-8 (IL8), CXCL8 (gene 3576)
Nature of the test: BSK_3C_IL8: BioMAP Diversity Plus: 3C Assay for Interleukin-8 (IL8) Biomarker Activity (AID 2283020). The following applies: primary human endothelial cells (HUVEC); actives raise or lower the signal. The method in brief:
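Primary human umbilical vein endothelial cells were dosed for 24 h. IL-8 was quantified by ELISA and fitted bidirectionally against DMSO. Cytotoxicity was assessed in parallel cultures by SRB staining at 560 nm.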

Read-out in test [3]: Monokine induced gamma interferon (MIG), CXCL9 (gene 4283)
Briefly: BSK_3C_MIG: BioMAP Diversity Plus: 3C Assay for Monokine induced gamma interferon (MIG) Biomarker Activity (AID 2283021).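 As to AC50: MIG protein level measured by immunoassay in the treated endothelial cultures.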 To be noted: primary human endothelial cells (HUVEC); actives raise or lower the signal. The essentials: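 HUVEC primary endothelial cultures dosed with chemical; MIG quantified by ELISA at 24 h. Data fitted bidirectionally against DMSO control, with parallel SRB total-protein staining for cytotoxicity.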

A short description of test [4]: BSK_3C_SRB: Viability Assessment in the BioMAP Diversity Plus: 3C Assay (AID 2283023).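 Also: fitted both ways against DMSO so a hit may be signal rise or drop.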 The following applies: primary human endothelial cells (HUVEC). The method in brief: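 Primary human umbilical vein endothelial cells in the 3C system were read 24 h after compound dosing. Total protein was stained with 0.1% sulforhodamine B after 10% TCA fixation and read at 560 nm, with bidirectional fitting against DMSO as baseline.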

Read-out in test [5]: Matrix Metallopeptidase 1 (MMP1), MMP1 (gene 4312)
Nature of the test: BSK_BE3C_MMP1: BioMAP Diversity Plus: BE3C Assay for Matrix Metallopeptidase 1 (MMP1) Biomarker Activity (AID 2283024). The following applies: primary human bronchial epithelial cells; actives raise or lower the signal. The essentials: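 Human primary bronchial epithelial cells (BE3C system) dosed for 24 h; MMP-1 quantified by ELISA. Bidirectional fit against DMSO; cytotoxicity tracked in parallel cultures by SRB total-protein staining.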

A short description of test [6]: BSK_3C_Vis: BioMAP Diversity Plus: 3C Assay for Morphology Visualization (AID 2283025).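 Also: fitted both ways so gain or loss versus DMSO counts.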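 As to AC50: light microscopy image of cell morphology used as background control.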 The following applies: primary human endothelial cells (HUVEC). The essentials:
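Human umbilical vein endothelial cell morphology was inspected by light microscopy 24 h after chemical dosing; scored bidirectionally relative to DMSO.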

Read-out in test [7]: Pselectin, SELP (gene 6403)
Briefly: BSK_4H_Pselectin: BioMAP Diversity Plus: 4H Assay for Pselectin Biomarker Activity (AID 2283026). To be noted: primary human endothelial cells (HUVEC); actives raise or lower the signal. The method in brief:
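Primary human umbilical vein endothelial cells were treated 24 h, and cell-surface P-selectin was then quantified by ELISA. Bidirectional fit versus DMSO; cytotoxicity checked in parallel cultures by SRB total-protein staining.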

A short description of test [8]: BSK_4H_SRB: Viability Assessment in the BioMAP Diversity Plus: 4H Assay (AID 2283027).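 Also: cells exposed to compound for 24 h before staining.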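 As to AC50: curves fitted both ways versus DMSO so AC50 may be loss or gain.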 The following applies: primary human endothelial cells (HUVEC). The method in brief:
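Human umbilical vein endothelial cells were dosed with chemical and, after 24 h, fixed with 10% TCA, stained with 0.1% sulforhodamine B, and read at 560 nm to give total protein as a cytotoxicity measure. Bidirectional fitting relative to DMSO control.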

Test [9] in a line: BSK_BE3C_SRB: Viability Assessment in the BioMAP Diversity Plus: BE3C Assay (AID 2283028).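 As to AC50: fitted both ways so AC50 may mark signal gain or loss versus DMSO.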 The following applies: primary human bronchial epithelial cells. The method in brief: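 Human primary bronchial epithelial cells were exposed to test chemicals for 24 h. Total protein in parallel cultures was then measured by staining with 0.1% sulforhodamine B after 10% TCA fixation, with absorbance read at 560 nm. Activity was fitted bidirectionally against DMSO.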

Read-out in test [10]: Thrombomodulin, THBD (gene 7056)
Nature of the test: BSK_3C_Thrombomodulin: BioMAP Diversity Plus: 3C Assay for Thrombomodulin Biomarker Activity (AID 2283029). To be noted: primary human endothelial cells (HUVEC); actives raise or lower the signal. The essentials:
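Human umbilical vein endothelial cells were exposed to chemicals for 24 h; cell-surface thrombomodulin quantified by ELISA, with bidirectional fitting against DMSO baseline.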

Read-out in test [11]: Urokinase-type plasminogen activator receptor (uPAR), PLAUR (gene 5329)
Nature of the test: BSK_4H_uPAR: BioMAP Diversity Plus: 4H Assay for Urokinase-type plasminogen activator receptor (uPAR) Biomarker Activity (AID 2283030). The following applies: primary human endothelial cells (HUVEC); actives raise or lower the signal. The method in brief: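 Primary human umbilical vein endothelial cells were exposed to chemical for 24 h before cell-surface uPAR was quantified by ELISA. Activity was fitted bidirectionally against the DMSO negative control baseline.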

Read-out in test [12]: Human Leukocyte Antigen - DR isotype (HLADR), HLA-DRA (gene 3122)
Nature of the test: BSK_BE3C_HLADR: BioMAP Diversity Plus: BE3C Assay for Human Leukocyte Antigen - DR isotype (HLADR) Biomarker Activity (AID 2283032). The following applies: primary human bronchial epithelial cells; actives raise or lower the signal. The method in brief: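 Human primary bronchial epithelial cells (BE3C system) exposed to compound for 24 hours; cell-surface HLA-DR measured by ELISA, fitted bidirectionally relative to DMSO. Total protein by SRB in parallel cultures tracked cytotoxicity.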

Read-out in test [13]: Interferon-gamma inducible Protein 10 (IP10), CXCL10 (gene 3627)
Briefly: BSK_BE3C_IP10: BioMAP Diversity Plus: BE3C Assay for Interferon-gamma inducible Protein 10 (IP10) Biomarker Activity (AID 2283034). To be noted: primary human bronchial epithelial cells; actives raise or lower the signal. The essentials:
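Primary human bronchial epithelial cells, with IP-10 measured by ELISA 24 hours after chemical dosing. Bidirectional fit against DMSO; cytotoxicity checked by SRB total protein staining in parallel cultures.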

Read-out in test [14]: Monokine induced gamma interferon (MIG), CXCL9 (gene 4283)
Briefly: BSK_BE3C_MIG: BioMAP Diversity Plus: BE3C Assay for Monokine induced gamma interferon (MIG) Biomarker Activity (AID 2283035). The following applies: primary human bronchial epithelial cells; actives raise or lower the signal. The method in brief:
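ELISA read-out of MIG in human lung bronchial epithelial primary cultures, 24 h post-dosing. Bidirectional curve fit vs DMSO baseline.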

Read-out in test [15]: Transforming growth factor beta 1 (TGFb1), TGFB1 (gene 7040)
Nature of the test: BSK_BE3C_TGFb1: BioMAP Diversity Plus: BE3C Assay for Transforming growth factor beta 1 (TGFb1) Biomarker Activity (AID 2283036). The following applies: primary human bronchial epithelial cells; actives raise or lower the signal. The essentials: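 Primary human bronchial epithelial cells dosed with chemical; TGF-b1 measured by ELISA 24 h after dosing. Bidirectional curve fitting against DMSO negative control; SRB total-protein staining in parallel cultures gauged cytotoxicity.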

Read-out in test [16]: Plasminogen activator inhibitor-1 (PAI1), SERPINE1 (gene 5054)
Nature of the test: BSK_BE3C_PAI1: BioMAP Diversity Plus: BE3C Assay for Plasminogen activator inhibitor-1 (PAI1) Biomarker Activity (AID 2283037). To be noted: primary human bronchial epithelial cells; actives raise or lower the signal. The method in brief: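 Primary human bronchial epithelial cells (BE3C system) exposed 24 h; PAI-1 quantified by ELISA. Parallel sulforhodamine B staining of total protein flags cytotoxicity. Bidirectional fit versus DMSO.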

Read-out in test [17]: urokinase plasminogen activator (uPA), PLAU (gene 5328)
Nature of the test: BSK_BE3C_uPA: BioMAP Diversity Plus: BE3C Assay for urokinase plasminogen activator (uPA) Biomarker Activity (AID 2283038).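 Also: uPA protein level quantified by ELISA in cell cultures; uPA read one day after compound addition.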 To be noted: primary human bronchial epithelial cells; actives raise or lower the signal. The method in brief: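 Human primary bronchial epithelial cells were exposed to chemical for 24 h, then uPA levels were measured by ELISA. Responses were fitted bidirectionally against DMSO as negative control and baseline. Parallel SRB staining of total protein gauged overt cytotoxicity.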

Read-out in test [18]: Urokinase-type plasminogen activator receptor (uPAR), PLAUR (gene 5329)
Nature of the test: BSK_BE3C_uPAR: BioMAP Diversity Plus: BE3C Assay for Urokinase-type plasminogen activator receptor (uPAR) Biomarker Activity (AID 2283039).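 As to outcome: cells exposed to compound for one day before measurement.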 The following applies: primary human bronchial epithelial cells; actives raise or lower the signal. The method in brief:
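Primary human bronchial epithelial cells dosed for 24 h; uPAR quantified by ELISA with bidirectional fitting against DMSO. Overt cytotoxicity assessed in parallel cultures by SRB total-protein staining (0.1% SRB, 560 nm).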

Read-out in test [19]: Vascular endothelial growth factor receptor 2 (Homo sapiens) (UniProt P35968)
Nature of the test: BSK_4H_VEGFRII: BioMAP Diversity Plus: 4H Assay for Vascular endothelial growth factor receptor 2 (VEGFR2) Biomarker Activity (AID 2283031). The following applies: primary human endothelial cells (HUVEC); actives raise or lower the signal. The method in brief:
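Primary human umbilical vein endothelial cells in the BioMAP 4H system were dosed with test chemical, and 24 h later VEGFRII was measured by ELISA. Activity was fitted bidirectionally against DMSO as negative control and baseline.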

Read-out in test [20]: Vascular cell adhesion molecule 1 (VCAM1), VCAM1 (gene 7412)
Nature of the test: BSK_4H_VCAM1: BioMAP Diversity Plus: 4H Assay for Vascular cell adhesion molecule 1 (VCAM1) Biomarker Activity (AID 2283033). To be noted: primary human endothelial cells (HUVEC); actives raise or lower the signal. The method in brief: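 Primary human umbilical vein endothelial cells, 4H stimulation system, treated for 24 h; cell-surface VCAM-1 quantified by ELISA. Bidirectional fitting against DMSO; cytotoxicity tracked by SRB total-protein staining in parallel cultures.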

As to `CCCN(CC)CC1COC2(CCC(C(C)(C)C)CC2)O1` (stereo not drawn), the half-maximal activity concentration (AC50) (in general, the concentration giving half of the maximal activity seen) in [1] was 6.16 µM (active); in [18], 1.77 µM (active). For the same molecule, the outcome in [2], in test [3], in test [4], in test [5], in test [6] and in test [7] was inactive. Also, the outcome in test [8], in test [9], in test [10], in [11], in [12] and in [13] was inactive. Besides, the outcome in [14], in test [15], in [16] and in test [17] was inactive.
For `OC(c1ccc(Cl)cc1)(c1ccc(Cl)cc1)C(Cl)(Cl)Cl`, the half-maximal activity concentration (AC50) was 12 µM (active) in test [1]; 15.3 µM (active) in [2]; 30.3 µM (active) in [3]; 21.2 µM (active) in [4]; 34.1 µM (active) in [5]; 16.3 µM (active) in [6]. In addition, the AC50 in test [7] is 17.3 µM (active); in test [8], 28.6 µM (active); in test [9], 12.9 µM (active); in test [10], 0.258 µM (active); in test [11], 31.4 µM (active); in test [12], 11.5 µM (active). The half-maximal activity concentration (AC50) was 12.2 µM (active) in test [13], 14.5 µM (active) in [14], 31.2 µM (active) in test [15] and 13.9 µM (active) in test [16]. Moreover, the result in test [17] and in test [18] was inactive.
`CO/N=C(/C1=NOCCO1)c1ccccc1Oc1ncnc(Oc2ccccc2Cl)c1F`: the concentration at half-maximal activity (AC50) in test [1] was 9.24 µM (active); in test [2], 20 µM (active); in test [4], 13.4 µM (active); in test [6], 20 µM (active); in [8] it was 8.6 µM (active); in test [11], 15.5 µM (active). In [12], the AC50 was 11.1 µM (active). In addition, the result in test [3], in [5], in [7], in [9], in [10] and in [19] was inactive. Also, the result in test [20], in [13], in test [14], in [15], in test [16] and in test [17] was inactive. In addition, in test [18], the outcome was inactive.
For `CCSC(=O)N1CCCCCC1`, the outcome in test [1], in test [2], in test [3], in [4], in test [5] and in test [6] was inactive. Moreover, the outcome in test [7], in test [8], in test [9], in test [10], in test [11] and in test [19] was inactive. The outcome in test [12], in [20], in test [13], in test [14], in test [15] and in test [16] was inactive. Also, the outcome in test [17] and in [18] was inactive.
Consider `N#Cc1c(Cl)cccc1Cl`, for which, in test [1], the AC50 was 3.97 µM (active). For the same molecule, the outcome in test [2], in [3], in test [4], in test [5], in test [6] and in [7] was inactive. The result in [8], in test [9], in [10], in test [11], in test [12] and in [20] was inactive. The outcome in test [13], in test [14], in [15], in [16], in test [17] and in test [18] was inactive.
Regarding `CCOc1nc(C(Cl)(Cl)Cl)ns1`, the half-maximal activity concentration (AC50) in [1] was 13.8 µM (active). The outcome in [2], in test [3], in test [4], in test [5], in [6] and in [7] was inactive. In addition, the outcome in test [8], in [9], in [10], in test [11], in [12] and in test [13] was inactive. In addition, the outcome in test [14], in test [15], in [16], in test [17] and in test [18] was inactive.
